Whole data set: some 24,000 sequences, median “enrichment r” near 0.99, cut for the highest 2% near 3.7. The list comes from a sample in which the highest values are over-represented; it also holds similar and randomly drawn sequences.
B1: chr17:45747064:45747065:+_ENSG00000108424_ENST00000290158|hu_hu|hu_hu_hu_mus_True|38_98 (ssRNA)
RNA: GGGAGUUCUACAGUCCGACGAUCGCCCACAGUCCACGCAGCUGUAUCUCGAACAACUACACUGGGGUCUUUCAUUAGUUCUAUUAGGGUGGGCAUAGCCUGUAUAACUAAUGGUUUCAGUUGAUUAGGCUCUGGUCCUUCCAACAACAGAGGAUUGAGCAUCA
B2: chr1:244855233:244855234:+_ENSG00000121644_ENST00000302550|hu_mus|hu_hu_hu_mus_True|98_98 (ssRNA)
RNA: GGGAGUUCUACAGUCCGACGAUCCAUCAGAUGGUAGGCAUUGCCUUUAUACUCUUUCCCCAGUUCUUCUACAAUUUUCUCUAUAUCAUCUUCUAGAAAGUCCGUACUUCCUAGAACAACAGCUUCUUUAAAUUUAAAUGUUUCCAACAGAGGAUUGAGCAUCA
B3: chr3:10015032:10015033:+_ENSMUSG00000027533_ENSMUST00000029046|mus_mus|mus_mus_mus_hu_True|58_58 (ssRNA)
RNA: GGGAGUUCUACAGUCCGACGAUCGUUUUUACCAUCACAAGUGAUGAUACAAUCUGGCUUGGCCAUUGCGCCCAUUUUCCUAAGAGCUAUUCCCACUCCUAGCUCCUUCAUGUAUUCAUCAAAGCCUUUGCUGUCCACCAGGCGCAACAGAGGAUUGAGCAUCA
B4: chr14:102449733:102449734:+_ENSG00000197102_ENST00000360184|hu_mus|FALSE|FALSE (ssRNA)
RNA: GGGAGUUCUACAGUCCGACGAUCCAGCACCUGGAGCUUCUCGUACUCGUCGUCCCACGUCUGGAAGACUUCGAAGCAAGCCACCAUGACCUUUUCAAACUCUUCAUAGGCUACAUGCAUCAACUUCCGAGUGCCCAAGACCUUCAACAGAGGAUUGAGCAUCA
B5: chr7:107985766:107985767:+_ENSMUSG00000029461_ENSMUST00000049053|mus_hu|FALSE|FALSE (ssRNA)
RNA: GGGAGUUCUACAGUCCGACGAUCCCCUAGGUAAAUUUUUGUAAGCAAGGUGCCCACUAGGUAGGAAGGCUGCAUUUAAUGCUAAUUUACUGUAAGGUCUAGGGAAGUCCUUUCCGCUUCUCUGGGCCUCAGUUUCCUCAUCUGCAACAGAGGAUUGAGCAUCA
B6: chr11:130013608:130013609:+_ENSG00000084234_ENST00000528499|hu_hu|motif|central (ssRNA)
RNA: GGGAGUUCUACAGUCCGACGAUCAGCAUGUGUCAGACAAUACAAUGGAAGUGGGGUUUCUGAUUAAUUUAAAAAAGAAAACGGCAUCAAAUAUCUGCAAUAGAUCAUUUUUUUCAUUUAAGGUUUAUAUAUCAUAUAUUGUUACAACAGAGGAUUGAGCAUCA
B7: chr10:57235669:57235670:-_ENSMUSG00000019877_ENSMUST00000020027|mus_hu|FALSE|FALSE (ssRNA)
RNA: GGGAGUUCUACAGUCCGACGAUCAAAUUGUGGAAUACAAUGUCUACACACAGAAUAAGGUUGGGGAAUUAAGCUGAAUUGUUAUAUUCCAUUCACAUUAAUAAAUAUUUUUAAAGAAGAAAUUGUAGAUUUUAAAAGCUUCAUCAACAGAGGAUUGAGCAUCA
B8: chr14:62153831:62153832:-_ENSMUSG00000021930_ENSMUST00000100496|mus_mus|FALSE|FALSE (ssRNA)
RNA: GGGAGUUCUACAGUCCGACGAUCAUAUUUGUUUAAAUAAGAUUAAAUAAGUUGCCUAGAUCUUUUAAACCAAACCUCAGCAUGGUAUAAUGAAUACAUGGGUUCCUUGGACAACAAUUAGAAGCUCAGUGUUCAGCAUGUGUUCAACAGAGGAUUGAGCAUCA
B9: chr16:35696996:35696997:-_ENSMUSG00000022848_ENSMUST00000023554|mus_mus|FALSE|FALSE (ssRNA)
RNA: GGGAGUUCUACAGUCCGACGAUCAAGACGGGUCCAGGAGCCAUGCAAUGAGUAUGUUUUUGUUUUUGUUUUUUUUAAAAAUCCAUUAUUUAUAGAAAGAAAUAGGUAUUGGCAAAAAUCUGUCCAAUCAAAUACAAUGACUUCCAACAGAGGAUUGAGCAUCA
B10: chr14:57341393:57341394:-_ENSMUSG00000021938_ENSMUST00000022507|mus_hu|FALSE|FALSE (ssRNA)
RNA: GGGAGUUCUACAGUCCGACGAUCCUGAAUAUUCAGAAGCUAUAUGAAAUGUAGCUGGAAAUUCCGAUUUCACAGAACAUCAGUGGUUUAUACAAAUUAAACUCCCAUACCCUCCCACCCCCACAUAUACUACUCUAUCUACCCCAACAGAGGAUUGAGCAUCA
B11: 98287512_98287632_2604_3pUTR_ENSG00000180543_ENST00000322128|human|control|control (ssRNA)
RNA: GGGAGUUCUACAGUCCGACGAUCUACCUCCCCAGCUGUAUGUAGAAAAAUGUGGUUUUUCAGUUGUUUUCUCUGUGGUACUAUUUAAACAAAAUAAAAAAGAAUAAGGAAAGAAGGAAGGGGAAGGCAGAAGAGGAGGAAAGGCAACAGAGGAUUGAGCAUCA
B12: 48457567_48458910_1668_CDS_ENSG00000079387_ENST00000551330|human|control|control (ssRNA)
RNA: GGGAGUUCUACAGUCCGACGAUCGAGAACUUCAUCCUGAUUCCCAUUACGAAAUACAUUCUUUAUUUCUUUCUCCAUUUCCUCUGUAAUUUCAGGAAAUUCAUCUUCACUAUCAGUUAAUUUAUGACCUUUUUUUUGUGUUUCCAACAGAGGAUUGAGCAUCA
B13: chr17:64801638:64801639:+_ENSG00000154229_ENST00000413366|hu_mus|hu_hu_hu_mus_False|28_38 (ssRNA)
RNA: GGGAGUUCUACAGUCCGACGAUCUAUAUAUAUAUAUACAUAUGUACACAUAUAUAGUAAAACCCUAGUUAAACGUGUAAAGUAGCCAUUCAUUUUUGAAAUUUUAUCUACAUUUAAAAAUUAAUAUAUCUGAUAGAGUGCCAGCAACAGAGGAUUGAGCAUCA
B14: chr6:30403744:30403745:+_ENSMUSG00000029775_ENSMUST00000068259|mus_mus|motif|central (ssRNA)
RNA: GGGAGUUCUACAGUCCGACGAUCAGGAGAAGGCUAAACACUGAUUAUCUAUGGAUUUCGAUUGUGUGUGCUUUCACCUUGCGGCAGUGGAUAACGAAAGAUCAGUCAUACUUUUAAUCUAGAAAUGUUAAUAUUUUCAUCAUACAACAGAGGAUUGAGCAUCA
B15: chr4:140213729:140213730:-_ENSG00000109390_ENST00000265500|hu_mus|FALSE|FALSE (ssRNA)
RNA: GGGAGUUCUACAGUCCGACGAUCGAAGCUGACUGUAUUAUUUCCAAAGUUUAUUCCAAUCCAUUUCUUCUUUUAUACUCCAAAACAUCUUCAUUGUGUGUUUGGAUGAGCUACAAGAUAAUGGUUAAAAUUAGAAAUGUGAGCCAACAGAGGAUUGAGCAUCA
B16: chr4:136876768:136876769:-_ENSMUSG00000006699_ENSMUST00000051477|mus_mus|FALSE|FALSE (ssRNA)
RNA: GGGAGUUCUACAGUCCGACGAUCAAACAACAAACGUUUGUGGGGAUUUUUGUUUUUUUUUUUAAACAAAGAAAACAAAAACUAGCACUCAUUGCUUUUCAGACAAUACAUAAUUAUUCAAAAUUAACUAUUACUGGAAGGGCACAACAGAGGAUUGAGCAUCA
B17: chr14:49633609:49633610:-_ENSMUSG00000061244_ENSMUST00000162175|mus_mus|FALSE|FALSE (ssRNA)
RNA: GGGAGUUCUACAGUCCGACGAUCCAUUCAUUUUCUGACACCAACAUUUUCCAGGAUUAUAACAGUCAUGUAGGUUUAUAGAAUUUGAAAUUUAUAAAUUAAAGUAUAGAAUUCAACAUAACAGGGAAAAGAUAAAAAUACAGCCAACAGAGGAUUGAGCAUCA
B18: chr7:141450121:141450122:+_ENSG00000106028_ENST00000265304|hu_mus|hu_hu_hu_mus_True|68_68 (ssRNA)
RNA: GGGAGUUCUACAGUCCGACGAUCUCAUCCGUUCUAUGCCUUUUCUUUUGUCUGGUCACUCAGAAAUAUAAUAUUAUCAGCUAUGAUUGUUGUUGCUUGCCGCCUCACAUUGUUUUUAUCCAUGUACUCGCCAUAGUCCACUUUCAACAGAGGAUUGAGCAUCA
B19: chr11:80063784:80063785:+_ENSMUSG00000017686_ENSMUST00000092857|mus_mus|FALSE|FALSE (ssRNA)
RNA: GGGAGUUCUACAGUCCGACGAUCCAUUAGGUUUCUUCCAAGGAGAGACUGAAGAACUCCAGUUUUCCCACAGCCUUUCACUCCAAUUACAUUACACCUGAACACAUUUCUCUGAGUCUGUUUUUUCUGCAGGUCAAUCUUUUUCAACAGAGGAUUGAGCAUCA
B20: chr9:95013113:95013114:-_ENSG00000196305_ENST00000443024|hu_hu|hu_hu_hu_mus_False|58_58 (ssRNA)
RNA: GGGAGUUCUACAGUCCGACGAUCCUCAGUCAGAAAGGGCGUGUAAGGGGCCAUCAGUCUGCACAGAGAAAGCAGGACACUAAACAAUGUCUCCAGAGCCAUGACACAGUCUUCCACCCCACUCUCACCCUUUAACCUCCUCCUCAACAGAGGAUUGAGCAUCA
B21: 76184225_76186117_1027_CDS_ENSG00000119685_ENST00000298832|human|control|control (ssRNA)
RNA: GGGAGUUCUACAGUCCGACGAUCCCAUUUGUUUCCAUAAUCCUCCACUUCUGGAUCGUCACAACUGACGUAAUCUCCACUUUUCUUGUUGACACUGUAGUUUGUCAGAUGCAUGAACUGGUUCCGAAUGUUCUUGGCUCCUUGCAACAGAGGAUUGAGCAUCA
B22: chr11:31958201:31958202:+_ENSMUSG00000020297_ENSMUST00000020537|mus_mus|FALSE|FALSE (ssRNA)
RNA: GGGAGUUCUACAGUCCGACGAUCCCAUGAGUUUGUGCAAAUCUUGCAAGCUCACCAUUGAGUGGUACUCUGUGCAUUCCUAGUUGAGAAAUGCCAACAUCACCUUCCUCUCCAAAUCAGCCUUGCCUGCCAUCGCUGUGCUUCCAACAGAGGAUUGAGCAUCA

Molecular target: T1, UNK ZnF1-3 (human, UniProt Q9C0B0 31-174)
T1 sequence: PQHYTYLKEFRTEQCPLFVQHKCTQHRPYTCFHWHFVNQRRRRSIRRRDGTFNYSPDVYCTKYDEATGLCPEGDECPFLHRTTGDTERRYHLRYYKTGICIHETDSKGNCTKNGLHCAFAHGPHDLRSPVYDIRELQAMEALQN
Assay: nsRBNS (natural sequence RNA bind-n-seq); RBNS binding buffer (assumed for nsRBNS): 25 mM Tris pH 7.5, 150 mM KCl, 3 mM MgCl2, 0.01% Triton X-100, 500 ug/ml BSA, 20 U/ml SUPERase-In, 4 C; UNK is unkempt and MSI1 is Musashi-1; names of the RNAs are library labels; protein concentration not given here; high values mean tight binding

Binder	binding signal
B1	0.573 enrichment R
B2	1.59 enrichment R
B3	0.594 enrichment R
B4	1.2 enrichment R
B5	0.876 enrichment R
B6	5.2 enrichment R
B7	6.49 enrichment R
B8	0.982 enrichment R
B9	2.16 enrichment R
B10	4.65 enrichment R
B11	3.05 enrichment R
B12	0.373 enrichment R
B13	2.54 enrichment R
B14	0.934 enrichment R
B15	1.21 enrichment R
B16	0.695 enrichment R
B17	5.9 enrichment R
B18	0.465 enrichment R
B19	0.484 enrichment R
B20	1.48 enrichment R
B21	0.4 enrichment R
B22	0.67 enrichment R
